# Of roughly 8,800 targets only a part is listed; those with a hit were picked by preference. About 0.5% of all pairs of compound and target were hits. Values without a mark were called inactive.
# Assays:
# Experiment in all cases: log2 fold change, soluble protein after heating vs DMSO (PISA); higher = thermal stabilisation; K562 lysate, 10 uM; active = over 0.2 and 3.5 SD of the protein, either way, in both replicates (recomputed)
# [1] = compound: NCC(=O)Nc1ccc(-n2nc(C(F)(F)F)cc2-c2ccc3c(ccc4ccccc43)c2)cc1
# Outline: (§1)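 Following dounce homogenisation of K562 pellets in PBS pH 7.4 with 1 mM MgCl2, crude extract at 1 mg/mL protein was incubated for 30 min with 10 μM compound. Aliquots were then heated for 3 min over 48°C-58°C and pooled, NP-40 was added to 0.5% at 4°C, and soluble protein was recovered as the supernatant at 21,000xg for 90 min. Channel-sum-equalised TMTpro 16plex LC-MS/MS quantified this protein. Each value, from duplicates, is a log-two fold change in thermal stability relative to solvent controls.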
# [2] = compound: O=C(CCCCCCC(=O)Nc1ccccc1)NO [vorinostat]
# Outline: as §1
# [3] = compound: O=C(O)c1ccc2c(c1)nc(Nc1cccc(Cl)c1)c1ccncc12 [silmitasertib]
# Outline: as §1
# [4] = compound: O=C1NC(=O)C(c2cnc3ccccn23)=C1c1cn2c3c(cc(F)cc13)CN(C(=O)N1CCCCC1)CC2
# Outline: as §1
# [5] = compound: c1cn2cc(-c3ccc4cn[nH]c4c3)nc(Nc3ccc(N4CCOCC4)cc3)c2n1 [entospletinib]
# Outline: as §1
# Sequence of UniProt Q9H4L5 (Q9H4L5 whole entry, looked up): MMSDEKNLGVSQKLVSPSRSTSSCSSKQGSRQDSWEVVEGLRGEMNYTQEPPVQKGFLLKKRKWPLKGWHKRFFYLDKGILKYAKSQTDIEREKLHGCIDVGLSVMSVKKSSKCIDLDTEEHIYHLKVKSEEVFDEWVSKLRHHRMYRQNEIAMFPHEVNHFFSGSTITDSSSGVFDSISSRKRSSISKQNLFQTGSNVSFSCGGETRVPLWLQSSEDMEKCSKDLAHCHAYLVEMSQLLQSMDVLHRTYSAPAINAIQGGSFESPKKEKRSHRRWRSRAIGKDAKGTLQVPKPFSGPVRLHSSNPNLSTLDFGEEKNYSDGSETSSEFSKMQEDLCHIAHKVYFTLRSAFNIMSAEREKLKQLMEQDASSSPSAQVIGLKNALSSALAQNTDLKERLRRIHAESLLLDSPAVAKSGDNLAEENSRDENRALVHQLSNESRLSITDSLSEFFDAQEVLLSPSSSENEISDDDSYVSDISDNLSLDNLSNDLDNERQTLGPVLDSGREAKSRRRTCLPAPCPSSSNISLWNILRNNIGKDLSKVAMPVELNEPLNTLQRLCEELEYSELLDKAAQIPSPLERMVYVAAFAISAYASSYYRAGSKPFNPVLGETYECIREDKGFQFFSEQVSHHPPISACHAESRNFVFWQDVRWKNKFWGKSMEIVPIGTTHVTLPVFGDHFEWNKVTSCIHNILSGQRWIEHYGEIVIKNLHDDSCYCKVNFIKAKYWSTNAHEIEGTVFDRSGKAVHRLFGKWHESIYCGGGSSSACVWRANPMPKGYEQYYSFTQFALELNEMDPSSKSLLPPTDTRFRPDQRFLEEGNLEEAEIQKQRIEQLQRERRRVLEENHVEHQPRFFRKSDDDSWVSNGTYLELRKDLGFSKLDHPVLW
# Sequence of UniProt P03886 (P03886 whole entry, looked up): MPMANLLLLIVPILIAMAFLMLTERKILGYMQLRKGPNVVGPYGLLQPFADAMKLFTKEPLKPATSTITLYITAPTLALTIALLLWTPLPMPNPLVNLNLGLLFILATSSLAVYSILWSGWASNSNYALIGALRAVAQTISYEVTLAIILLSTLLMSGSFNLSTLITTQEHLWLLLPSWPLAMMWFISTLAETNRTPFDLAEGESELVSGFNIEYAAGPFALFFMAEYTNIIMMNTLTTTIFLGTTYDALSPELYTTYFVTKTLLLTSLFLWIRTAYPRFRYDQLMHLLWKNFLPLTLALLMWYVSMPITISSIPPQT
# Sequence of UniProt Q9BPZ3 (Q9BPZ3 whole entry, looked up): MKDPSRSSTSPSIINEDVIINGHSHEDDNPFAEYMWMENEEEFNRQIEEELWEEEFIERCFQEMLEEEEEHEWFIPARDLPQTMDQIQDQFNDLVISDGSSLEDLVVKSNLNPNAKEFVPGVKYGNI
# Sequence of UniProt Q01968 (Q01968 whole entry, looked up): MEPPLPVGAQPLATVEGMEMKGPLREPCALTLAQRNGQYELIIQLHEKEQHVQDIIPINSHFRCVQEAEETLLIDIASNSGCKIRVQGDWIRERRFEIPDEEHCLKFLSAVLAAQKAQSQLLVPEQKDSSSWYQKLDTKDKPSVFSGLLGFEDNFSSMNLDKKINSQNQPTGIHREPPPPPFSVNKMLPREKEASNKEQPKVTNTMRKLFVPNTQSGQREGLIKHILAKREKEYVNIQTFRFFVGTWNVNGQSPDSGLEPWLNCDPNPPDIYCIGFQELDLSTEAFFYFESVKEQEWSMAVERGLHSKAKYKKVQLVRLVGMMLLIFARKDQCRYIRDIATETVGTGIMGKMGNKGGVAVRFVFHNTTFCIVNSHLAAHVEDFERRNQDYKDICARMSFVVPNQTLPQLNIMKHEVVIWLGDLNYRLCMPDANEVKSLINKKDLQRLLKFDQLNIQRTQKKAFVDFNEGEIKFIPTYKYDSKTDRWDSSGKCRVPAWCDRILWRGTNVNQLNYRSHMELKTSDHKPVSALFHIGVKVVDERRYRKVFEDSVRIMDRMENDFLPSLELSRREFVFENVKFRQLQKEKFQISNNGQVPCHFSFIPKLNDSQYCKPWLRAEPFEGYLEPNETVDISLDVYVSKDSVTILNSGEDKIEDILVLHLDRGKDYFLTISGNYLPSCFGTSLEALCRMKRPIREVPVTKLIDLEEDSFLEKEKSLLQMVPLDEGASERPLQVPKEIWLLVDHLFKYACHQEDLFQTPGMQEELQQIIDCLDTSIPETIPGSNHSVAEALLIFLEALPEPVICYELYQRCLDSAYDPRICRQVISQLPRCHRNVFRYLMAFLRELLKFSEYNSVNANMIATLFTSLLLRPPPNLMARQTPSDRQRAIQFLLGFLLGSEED
# Sequence of UniProt P24468 (P24468 whole entry, looked up): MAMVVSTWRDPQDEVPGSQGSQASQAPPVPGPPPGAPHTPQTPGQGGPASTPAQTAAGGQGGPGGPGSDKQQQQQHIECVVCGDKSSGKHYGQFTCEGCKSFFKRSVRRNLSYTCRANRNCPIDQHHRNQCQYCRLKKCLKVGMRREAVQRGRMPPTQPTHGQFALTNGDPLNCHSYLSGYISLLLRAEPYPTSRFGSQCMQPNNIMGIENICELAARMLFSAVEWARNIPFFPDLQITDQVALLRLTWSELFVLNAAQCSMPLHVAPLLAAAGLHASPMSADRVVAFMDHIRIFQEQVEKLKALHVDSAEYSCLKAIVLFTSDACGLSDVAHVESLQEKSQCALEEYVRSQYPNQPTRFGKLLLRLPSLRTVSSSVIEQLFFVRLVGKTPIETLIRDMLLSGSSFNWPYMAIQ
# Sequence of UniProt P13533 (P13533 whole entry, looked up): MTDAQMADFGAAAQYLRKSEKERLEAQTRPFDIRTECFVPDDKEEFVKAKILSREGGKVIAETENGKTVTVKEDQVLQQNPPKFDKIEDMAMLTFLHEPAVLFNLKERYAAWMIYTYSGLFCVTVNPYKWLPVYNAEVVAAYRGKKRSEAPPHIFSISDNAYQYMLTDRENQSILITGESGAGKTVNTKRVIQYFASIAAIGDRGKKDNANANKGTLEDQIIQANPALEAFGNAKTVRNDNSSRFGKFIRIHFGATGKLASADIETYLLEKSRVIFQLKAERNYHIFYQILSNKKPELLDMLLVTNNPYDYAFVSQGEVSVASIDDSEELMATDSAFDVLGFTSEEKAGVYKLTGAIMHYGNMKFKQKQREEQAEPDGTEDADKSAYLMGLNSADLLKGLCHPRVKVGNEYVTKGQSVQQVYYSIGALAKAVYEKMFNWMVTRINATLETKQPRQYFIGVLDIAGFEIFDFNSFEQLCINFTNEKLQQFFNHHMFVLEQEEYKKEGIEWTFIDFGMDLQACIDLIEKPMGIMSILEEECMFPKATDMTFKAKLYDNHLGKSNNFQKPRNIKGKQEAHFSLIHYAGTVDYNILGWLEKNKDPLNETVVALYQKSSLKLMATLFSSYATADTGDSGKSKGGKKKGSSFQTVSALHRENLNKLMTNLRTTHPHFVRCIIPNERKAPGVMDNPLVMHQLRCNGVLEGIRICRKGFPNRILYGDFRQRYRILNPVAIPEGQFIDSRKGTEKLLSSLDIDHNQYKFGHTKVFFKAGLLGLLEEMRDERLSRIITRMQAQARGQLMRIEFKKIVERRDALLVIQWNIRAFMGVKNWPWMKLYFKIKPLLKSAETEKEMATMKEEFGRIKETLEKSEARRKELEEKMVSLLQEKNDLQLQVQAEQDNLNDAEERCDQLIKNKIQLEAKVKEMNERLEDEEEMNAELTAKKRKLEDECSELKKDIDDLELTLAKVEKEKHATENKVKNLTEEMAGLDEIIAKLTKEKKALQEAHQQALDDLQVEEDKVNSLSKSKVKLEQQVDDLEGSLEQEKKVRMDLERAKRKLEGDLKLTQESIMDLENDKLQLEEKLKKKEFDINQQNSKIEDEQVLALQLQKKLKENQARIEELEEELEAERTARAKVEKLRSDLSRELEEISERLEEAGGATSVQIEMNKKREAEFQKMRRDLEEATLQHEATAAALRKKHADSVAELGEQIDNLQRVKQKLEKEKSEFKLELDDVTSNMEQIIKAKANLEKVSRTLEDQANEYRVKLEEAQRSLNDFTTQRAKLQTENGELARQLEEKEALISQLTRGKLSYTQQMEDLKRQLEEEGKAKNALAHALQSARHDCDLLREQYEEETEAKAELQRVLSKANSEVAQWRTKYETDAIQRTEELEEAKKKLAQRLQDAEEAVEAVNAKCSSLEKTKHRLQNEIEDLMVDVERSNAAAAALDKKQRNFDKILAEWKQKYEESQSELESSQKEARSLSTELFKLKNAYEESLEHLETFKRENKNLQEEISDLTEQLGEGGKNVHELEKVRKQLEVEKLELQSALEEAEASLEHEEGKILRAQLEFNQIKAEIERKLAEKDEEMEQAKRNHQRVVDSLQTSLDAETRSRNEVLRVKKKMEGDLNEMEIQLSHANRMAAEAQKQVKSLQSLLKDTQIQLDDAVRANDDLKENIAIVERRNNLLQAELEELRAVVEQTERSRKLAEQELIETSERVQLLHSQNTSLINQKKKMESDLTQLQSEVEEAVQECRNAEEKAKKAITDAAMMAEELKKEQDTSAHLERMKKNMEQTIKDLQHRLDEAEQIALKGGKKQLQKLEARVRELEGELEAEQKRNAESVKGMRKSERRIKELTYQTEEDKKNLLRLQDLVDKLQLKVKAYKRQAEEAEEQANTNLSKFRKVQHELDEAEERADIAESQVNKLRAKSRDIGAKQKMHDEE
# Sequence of UniProt P18440 (P18440 whole entry, looked up): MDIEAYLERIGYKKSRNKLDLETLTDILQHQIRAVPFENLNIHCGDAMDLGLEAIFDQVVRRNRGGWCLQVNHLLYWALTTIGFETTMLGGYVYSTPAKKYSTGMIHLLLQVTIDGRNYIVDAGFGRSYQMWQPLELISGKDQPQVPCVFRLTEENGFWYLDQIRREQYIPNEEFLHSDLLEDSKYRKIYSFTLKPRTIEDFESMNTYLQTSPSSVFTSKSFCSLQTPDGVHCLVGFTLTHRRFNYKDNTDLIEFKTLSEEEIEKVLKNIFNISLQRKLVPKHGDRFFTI
# Sequence of UniProt O60829 (O60829 whole entry, looked up): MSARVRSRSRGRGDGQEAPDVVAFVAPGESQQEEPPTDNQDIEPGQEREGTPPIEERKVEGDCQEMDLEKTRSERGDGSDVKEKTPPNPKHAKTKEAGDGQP
Target,log2 fold change [1],log2 fold change [2],log2 fold change [3],log2 fold change [4],log2 fold change [5]
OAT (UniProt P04181),0.053,0.168,-0.006,0.042,0.029
MYBL2 (UniProt P10244),-0.03,-0.333 (active),0.003,0.008,0.025
NUDT4 isoform 2 (UniProt Q9NZJ9),0.057,-0.336 (active),-0.034,0.018,-0.023
NTPCR (UniProt Q9BSD7),0.014,-0.331 (active),0.029,0.003,0.059
NMT1 (UniProt P30419),-0.35 (active),0.028,-0.03,-0.036,0.034
PARP14 (UniProt Q460N5),-0.006,-0.391 (active),0.009,0.149,-0.014
N6AMT1 (UniProt Q9Y5N5),-0.043,0.076,-0.025,-0.007,-0.011
NFIC (UniProt P08651),0.063,-0.083,-0.026,-0.032,-0.025
OCRL (UniProt Q01968),0.134,-0.43 (active),0.032,0.019,-0.032
NBEAL2 (UniProt Q6ZNJ1),-0.025,-0.341 (active),0.047,0.02,0.026
MXRA7 (UniProt P84157),0.118,0.262,-0.102,0.099,0.021
NUP188 (UniProt Q5SRE5),-0.002,-0.36 (active),0.073,-0.009,-0.003
NCOR2 (UniProt C9J0Q5),0.093,-0.27 (active),-0.016,0.011,-0.074
NEK7 (UniProt Q8TDX7),-0.037,-0.338 (active),0.105,0.003,0.012
PARD3 (UniProt Q8TEW0),-0.071,-0.314,-0.118,-0.081,-0.003
MSH2 (UniProt P43246),0.006,-0.287 (active),0.027,-0.022,0.034
MVB12A (UniProt Q96EY5),-0.002,-0.812 (active),-0.016,0.016,0.042
ORC1 (UniProt Q13415),–,–,–,–,-0.047
P2RY1 (UniProt P47900),–,0.04,0.13,–,-0.064
NFATC4 isoform 2 (UniProt Q14934),0.207,–,–,0.076,0.019
MYCBP2 (UniProt O75592),0.031,-0.223 (active),-0.002,0.007,-0.002
NR3C1 isoform 3 (UniProt P04150),-0.124,–,0.05,0.046,-0.064
NAA16 (UniProt Q6N069),0.43,–,–,–,-0.018
NAT1 (UniProt P18440),-0.049,0.144,0.275 (active),0.032,-0.04
NOB1 (UniProt Q9ULX3),0.017,-0.128,0.048,-0.024,0.024
PAIP2 (UniProt Q9BPZ3),0.033,0.054,-0.052,-0.025,-0.027

Target,log2 fold change [1],log2 fold change [2],log2 fold change [3],log2 fold change [4],log2 fold change [5]
NEXN (UniProt Q0ZGT2),0.144,-0.335,-0.038,–,0.042
NFAT5 isoform 4 (UniProt O94916),–,–,–,-0.062,–
NCAPH (UniProt Q15003),-0.031,-0.33 (active),0.009,-0.01,-0.004
NUB1 isoform 2 (UniProt Q9Y5A7),–,–,–,-0.068,–
NUP98 (UniProt P52948),0.021,-0.231 (active),0.001,0.001,-0.012
NSA2 (UniProt O95478),0.035,-0.073,-0.042,–,0.208
OSGEP (UniProt Q9NPF4),-0.001,-0.038,-0.109,0.016,0.002
NR2F2 (UniProt P24468),–,-0.389 (active),0.176,0.017,–
NQO1 (UniProt P15559),0.008,-0.132,0.038,0.023,-0.027
NUDT5 (UniProt C9JYY9),–,-0.041,0.129,–,0.01
OSBPL1A (UniProt Q9BXW6),–,0.128,-0.19,-0.14,–
NRIP1 (UniProt P48552),–,0.274,0,0.06,–
PARD3B (UniProt Q8TEW8),–,-0.585 (active),-0.209,–,–
OSBPL3 isoform 2 (UniProt Q9H4L5),-0.087,-0.36 (active),0.402 (active),0.062,0.052
NSUN7 (UniProt Q8NE18),0.241,-0.003,0.005,-0.108,-0.042
NUCB2 (UniProt P80303),0,0.133,-0.026,-0.007,-0.008
PANK2 (UniProt Q9BZ23),0,–,–,-0.012,-0.023
NELFA (UniProt Q9H3P2),-0.057,-0.309 (active),-0.004,0.008,-0.027
NPLOC4 (UniProt I3L3I1),–,–,–,0.253,-0.146
ORC5 (UniProt O43913),0.023,-0.377 (active),0.072,0.011,0.066
PAGE4 (UniProt O60829),–,-0.425 (active),0.06,-0.074,-0.054
MT-ND1 (UniProt P03886),0.002,0.072,0.033,0.015,0.121
NFATC1 (UniProt O95644),0.014,-0.364 (active),0.07,0.033,-0.047
MYH6 (UniProt P13533),–,0.209,-0.053,0.188,0.102
MYLK (UniProt Q15746),-0.312,–,–,-0.294,-0.096
NOCT (UniProt Q9UK39),–,-0.886 (active),0.004,-0.036,-0.301
